This is part of a sample that, as a whole, favours compounds with a hit. Of some 83,000 tested, about 20% had one in any assay.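 Compound tested at a single concentration for 48 hours in 96-well plates; a percent growth value below 10 was scored as active.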 The source made the active and inactive calls.

One test relates to SNB-75 CNS. Description: NCI-60 one-dose screen, 48 h (100 = growth as untreated, 0 = no growth, -100 = all killed). As to conditions: 10 µM unless noted.
As for `O=C1Nc2ccc(Br)cc2C1=N/C=c1\[nH]c(=O)/c(=C/c2ccc(Cl)cc2)s1`, the growth is 93.9% (inactive). The same measure, in the same setting: next, `Nc1c(C(=O)Nc2cccc(C(F)(F)F)c2)sc2nc3c(cc12)CCCCC3`: -38.2% (active); `COc1cc(/C=C2\C=C(c3ccc(F)cc3)N(Cc3ccccc3)C2=O)cc(OC)c1OC`: 70.8% (inactive). With `Clc1nc(Cl)c2ncn(C/C=C/Cn3cnc4c(Cl)nc(Cl)nc43)c2n1`, the growth was 65% (inactive). The same measure, in the same setting: then `NC(C(=O)O)C(O)c1ccc(OCc2ccccc2)c(OCc2ccccc2)c1` (stereo not drawn), with 77.6% (inactive). Consider `Nc1c(C(=O)Nc2ccccc2)sc2nc3c(cc12)CCC3`, for which the growth was 65.5% (inactive). As to `COc1ccc(/C=C/c2cc(N3CCOCC3)c3cc(F)c(F)cc3n2)cc1OC`, the growth is 48% (inactive). In the case of `O=[N+]([O-])c1cccc(-c2cc(-c3cc(Br)ccc3O)[nH]n2)c1`, the growth is 38.8% (inactive). For the molecule `COC1=CC(c2ccc[nH]2)=N/C1=C\c1[nH]c(C)c(C(=O)CCC(=O)Oc2ccc3c(c2)CCC2C3CC[C@]3(C)[C@@H](O)CC[C@@H]23)c1C` (stereo partly drawn), the growth was 12.1% (inactive).

For `COc1ccc(C2=NN(c3ccc(S(N)(=O)=O)cc3)C(c3cn(-c4ccccc4)nc3-c3ccc(Cl)cc3)C2)cc1` (stereo not drawn), the growth is 89.9% (inactive).

In the case of `COc1cc(CCn2nnc3c(NCCCCO)ncnc32)cc(OC)c1`, the growth is 84.4% (inactive). On the same count and under the same terms, next, `Clc1ccc(-c2nc(-c3ccco3)cn3ccnc23)cc1`: 32% (inactive); `O=C(c1ccncc1)N1N=C(c2ccc(Cl)cc2)CC1c1c[nH]c2ccccc12` (stereo not drawn): 82.4% (inactive). As to `COc1ccc(-c2cn[nH]c2-c2cc(OC)c3c(c2)OCCO3)cc1`, the growth is -5.75% (active). On to `O=S(=O)(c1ccccc1)n1ccc(-c2ccc3c(c2)CCO3)n1`, for which the growth is 76.2% (inactive). As to `COC1=CC(c2ccc[nH]2)=N/C1=C\c1[nH]c(C)c(C(=O)CCCCC(=O)NCc2ccccc2)c1C`, the growth was 21.7% (inactive). As for `Nc1c(C(=O)Nc2cccc([N+](=O)[O-])c2)sc2nc3c(cc12)C(O)CCC3` (stereo not drawn), the growth was 16.9% (inactive). On to `COc1cccc(NC(=O)c2sc3nc4c(cc3c2N)CCCC4)c1`, for which the growth was 18.2% (inactive). On the same count and under the same terms, next, `O=C(Nc1cccc(C(F)(F)F)c1)Nc1ccc(OCc2nnc(-c3ccccc3)o2)c(F)c1`: 19.2% (inactive); `CC(=O)Nc1nc(C(=O)N2N=C(C)/C(=C/c3ccc(Cl)cc3)C2=O)cs1`: 98.3% (inactive); `COc1cc(C(=O)OCCCCCCCCCCC[P+](c2ccccc2)(c2ccccc2)c2ccccc2)ccc1O`: -75.7% (active).

Regarding `O=C(NCCCN1CCN(CCCNC(=O)C2CCCCC2)CC1)C1CCCCC1`, the growth was 88.7% (inactive). In the case of `COc1cc2c(cc1OC)C1(C)N(CC2)C(=O)OC1(C)C` (stereo not drawn), the growth was 76.5% (inactive).

With `CCCCCc1c(C)[nH]c(/C=c2\[nH]/c(=C3/C=c4ccccc4=N3)cc2OC)c1C`, the growth is -22.6% (active).

Turning to `COc1cc(-c2n[nH]nc2-c2ccc3c(c2)OCCO3)cc(OC)c1OC`, the growth is 25.4% (inactive).

For another test, the system named is SNB-19 CNS. Described as above. To be noted: 10 µM unless noted.
With `Clc1ccc([I+]c2ccc(Cl)cc2Cl)c(Cl)c1`, the growth is 87.8% (inactive). `Cc1ccc(C2=NN(c3ccc(S(N)(=O)=O)cc3)C(c3cn(-c4ccccc4)nc3-c3ccccc3)C2)cc1` (stereo not drawn): the growth is 87% (inactive). Same read-out and setting: next, `N#CC1=C(N)OC2=C(C(=O)CCC2)C1c1ccco1` (stereo not drawn): 98.3% (inactive); `COC1=CC(c2ccc[nH]2)=N/C1=C\c1[nH]c(C)c(C(=O)CCCCC(=O)Oc2ccc3c(c2)CCC2C3CC[C@]3(C)[C@@H](O)CC[C@@H]23)c1C` (stereo partly drawn): 75.6% (inactive). On to `COc1ccc(NC(=O)CSc2nc3ccccc3c(=O)n2Cc2cc(OC)c(OC)c(OC)c2)cc1`, for which the growth is 95.8% (inactive).

Regarding `Nc1c(C(=O)Nc2c(Cl)cccc2Cl)sc2nc3c(cc12)CCCCC3`, the growth was 68.5% (inactive). As for `O=C(CN1CCN(c2cc3c(cc2F)c(=O)c(C(=O)O)cn3C2CC2)CC1)Nc1ccc(C(=O)/C=C/c2ccccc2)cc1`, the growth is 40.3% (inactive). Take `COc1cc(/C=C/C(=O)c2ccc(NC(=O)CN3CCN(c4cc5c(cc4F)c(=O)c(C(=O)O)cn5C4CC4)CC3)cc2)cc(OC)c1OC`: the growth was 34.9% (inactive). Turning to `NC(=O)c1c(NC(=O)c2ccc(OCC3CCCO3)cc2)sc2c1CCCC2` (stereo not drawn), the growth is 106% (inactive). Regarding `COc1ccc(/C=C/C(=O)OCC(=O)NNC(=O)c2ccccc2)cc1OC`, the growth was 111% (inactive). As for `Cc1sc(N=Nc2ccc(N(C)C)cc2)[n+]([O-])c1C`, the growth is 99.5% (inactive).

Regarding `O=C(/C=C/c1ccccc1)n1c(-c2ccc(Cl)cc2)nc2ccccc21`, the growth is 41.1% (inactive). With `COC(=O)[C@H]1[C@H](OC)[C@@H](OC(=O)/C=C/c2ccncc2)CC2CN3CCc4c([nH]c5cc(OC)ccc45)[C@@H]3C[C@@H]21` (stereo partly drawn), the growth was 84.1% (inactive). With `O=C1Nc2ccc(Br)cc2C1=N/C=c1\[nH]c(=O)/c(=C/c2ccc(Cl)cc2)s1`, the growth is 94% (inactive). For `Nc1c(C(=O)Nc2cccc(C(F)(F)F)c2)sc2nc3c(cc12)CCCCC3`, the growth was 44.8% (inactive). On the same count and under the same terms, next, `COc1cc(/C=C2\C=C(c3ccc(F)cc3)N(Cc3ccccc3)C2=O)cc(OC)c1OC`: 79% (inactive); `Clc1nc(Cl)c2ncn(C/C=C/Cn3cnc4c(Cl)nc(Cl)nc43)c2n1`: 74.5% (inactive); `NC(C(=O)O)C(O)c1ccc(OCc2ccccc2)c(OCc2ccccc2)c1` (stereo not drawn): 97.1% (inactive). Still for that read-out and setting: then `Nc1c(C(=O)Nc2ccccc2)sc2nc3c(cc12)CCC3`, with 85.1% (inactive). Turning to `COc1ccc(/C=C/c2cc(N3CCOCC3)c3cc(F)c(F)cc3n2)cc1OC`, the growth was 48.8% (inactive). For the molecule `O=[N+]([O-])c1cccc(-c2cc(-c3cc(Br)ccc3O)[nH]n2)c1`, the growth is 25.4% (inactive).

`COC1=CC(c2ccc[nH]2)=N/C1=C\c1[nH]c(C)c(C(=O)CCC(=O)Oc2ccc3c(c2)CCC2C3CC[C@]3(C)[C@@H](O)CC[C@@H]23)c1C` (stereo partly drawn): the growth was 37.2% (inactive). For `COc1ccc(C2=NN(c3ccc(S(N)(=O)=O)cc3)C(c3cn(-c4ccccc4)nc3-c3ccc(Cl)cc3)C2)cc1` (stereo not drawn), the growth is 92.5% (inactive). Same read-out and setting: then `COc1cc(CCn2nnc3c(NCCCCO)ncnc32)cc(OC)c1`, with 106% (inactive). As to `Clc1ccc(-c2nc(-c3ccco3)cn3ccnc23)cc1`, the growth was 30.6% (inactive). As for `O=C(c1ccncc1)N1N=C(c2ccc(Cl)cc2)CC1c1c[nH]c2ccccc12` (stereo not drawn), the growth is 105% (inactive). Same read-out and setting: next, `COc1ccc(-c2cn[nH]c2-c2cc(OC)c3c(c2)OCCO3)cc1`: 60.4% (inactive). Turning to `O=S(=O)(c1ccccc1)n1ccc(-c2ccc3c(c2)CCO3)n1`, the growth was 83.4% (inactive). Turning to `COC1=CC(c2ccc[nH]2)=N/C1=C\c1[nH]c(C)c(C(=O)CCCCC(=O)NCc2ccccc2)c1C`, the growth is 77.1% (inactive).

`Nc1c(C(=O)Nc2cccc([N+](=O)[O-])c2)sc2nc3c(cc12)C(O)CCC3` (stereo not drawn): the growth is 79.9% (inactive).

Take `COc1cccc(NC(=O)c2sc3nc4c(cc3c2N)CCCC4)c1`: the growth is 39.4% (inactive).

Consider `O=C(Nc1cccc(C(F)(F)F)c1)Nc1ccc(OCc2nnc(-c3ccccc3)o2)c(F)c1`, for which the growth is 46.6% (inactive). On the same count and under the same terms, next, `CC(=O)Nc1nc(C(=O)N2N=C(C)/C(=C/c3ccc(Cl)cc3)C2=O)cs1`: 104% (inactive); `COc1cc(C(=O)OCCCCCCCCCCC[P+](c2ccccc2)(c2ccccc2)c2ccccc2)ccc1O`: -54.9% (active); `O=C(NCCCN1CCN(CCCNC(=O)C2CCCCC2)CC1)C1CCCCC1`: 107% (inactive). For `COc1cc2c(cc1OC)C1(C)N(CC2)C(=O)OC1(C)C` (stereo not drawn), the growth is 105% (inactive). As for `CCCCCc1c(C)[nH]c(/C=c2\[nH]/c(=C3/C=c4ccccc4=N3)cc2OC)c1C`, the growth was 10.5% (inactive). With `COc1cc(-c2n[nH]nc2-c2ccc3c(c2)OCCO3)cc(OC)c1OC`, the growth was 42.6% (inactive).

The record behind these values is PubChem BioAssay (NCI).
